Screens deposited in PubChem BioAssay by National Center for Advancing Translational Sciences (NCATS).
uPA surface inh: qHTS for Inhibitors of Cell Surface uPA Generation; Potency, µM (top dose mostly 38.3 µM), most hits filed as inhibitors; AID 540303, 2011; cell surface uPA generation assay, qHTS; hit rate 0.31% among 330,000; active means well fitted inhibition curve with a large enough effect; inconclusive means small, poorly fitted or top-dose-only effect; inactive means no such curve, though single readings can be large or run the other way; tested in mouse RAW 264.7 cells; further: nearly all actives have a fitted effect of over 55% in size
ELG1 genotox: qHTS screen for small molecules that induce genotoxicity in human embryonic kidney (HEK293T) cells expressing luciferase-tagged ELG1. hit rate 1.3% among 330,000. HEK293T ELG1-luciferase reporter, luminescence, 16 h. AID 504466, 2011. Potency, µM (series often up to 46 µM), hits mostly activators; further: nearly all actives have a fitted effect of over 60% in size
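Step 1: seed 2,000 HEK293T ELG1-luciferase cells per well. Step 2: add compound or DMSO, incubate 16 hr at 37 °C. Step 3: ONE-Glo, 30 min at room temperature, read luminescence.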
Rab9 prom act: qHTS Assay for Rab9 Promoter Activators | hit rate 2.8% among 320,000 | Huh7 Rab9 promoter-luciferase reporter, luminescence, 24 h | Potency, µM (highest dose often 9.22 µM), most hits filed as activators | AID 485297, 2010; further: nearly all actives have a fitted effect of over 60% in size
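Luciferase signal after 10 min detection reagent at ambient indicates Rab9 promoter upregulation; stably transfected Huh7 cells were treated 24 h with compound in DMSO at 37 °C, 5% CO2.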
FLuc counter: qHTS profiling assay for firefly luciferase inhibitor/activator using purifed enzyme and Km concentrations of substrates (counterscreen for miR-21 project). Luciferin 4-monooxygenase (Photinus pyralis), P08659. purified FLuc, Km substrates, luminescence inhibition. Potency, µM (top dose mostly 57.5 µM), most hits filed as inhibitors. hit rate 6.9% among 360,000. AID 588342, 2011; further: nearly all actives have a fitted effect of over 55% in size
Target sequence (P08659 whole entry, looked up): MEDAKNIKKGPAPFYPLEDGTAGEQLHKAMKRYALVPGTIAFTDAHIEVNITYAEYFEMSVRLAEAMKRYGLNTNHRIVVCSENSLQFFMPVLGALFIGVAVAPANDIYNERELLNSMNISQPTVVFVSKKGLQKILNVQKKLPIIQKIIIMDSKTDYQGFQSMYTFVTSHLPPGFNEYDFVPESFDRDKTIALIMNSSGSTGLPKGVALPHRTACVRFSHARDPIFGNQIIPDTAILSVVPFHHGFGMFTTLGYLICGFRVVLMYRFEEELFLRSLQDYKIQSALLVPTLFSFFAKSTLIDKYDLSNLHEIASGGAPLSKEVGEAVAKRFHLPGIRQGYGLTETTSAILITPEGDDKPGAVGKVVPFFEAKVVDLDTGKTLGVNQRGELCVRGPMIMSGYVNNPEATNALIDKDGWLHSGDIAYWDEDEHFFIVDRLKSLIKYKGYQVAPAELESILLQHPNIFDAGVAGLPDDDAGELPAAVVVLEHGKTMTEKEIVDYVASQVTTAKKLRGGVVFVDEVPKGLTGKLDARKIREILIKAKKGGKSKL
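Purified P. pyralis luciferase (10nM final) with 10uM D-luciferin and 10uM ATP (Km levels) in 50mM Tris acetate pH 7.5, 10mM Mg acetate, 0.01% Tween-20, 0.05% BSA; qHTS 6-point titration, ~60 µM downward; luminescence read.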
NPC1 prom act: qHTS Assay for NPC1 Promoter Activators | AID 485313, 2010 | Potency, µM (highest dose often 9.22 µM), actives largely listed as activators | Huh7 NPC1 promoter luciferase reporter, 24 h | hit rate 2.4% among 320,000; further: nearly all actives have a fitted effect of over 60% in size
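Luminescence read-out of NPC1 promoter-driven luciferase in stably transfected Huh7 cells; compounds delivered in DMSO and left 24 h at 37C, 5% CO2, qHTS titration format.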
SMN2 splice enh: qHTS Assay for Enhancers of SMN2 Splice Variant Expression | HEK293 SMN2-luciferase splicing reporter, luminescence, 30-36 h | Potency, µM (titrated, usually from 46.1 µM), usual class: activators | hit rate 2.8% among 210,000 | AID 1458, 2008; further: nearly all actives have a fitted effect of over 55% in size
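HEK293 cells carry an SMN2 minigene-luciferase reporter in which exon 7 inclusion puts luciferase in frame. Cells were seeded at 2000 cells/well, attached for 10-12 hours, then exposed to compounds for 30-36 hours at 37C before ONE-Glo luminescence.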
Large screens that a line does not name were inactive. Shown are actives, neighbours in structure and some others; about 7.3% of the full set was active somewhere. Unless noted, the call rests on the fitted dose curve; in most records, active means well fitted curve in the direction sought with a large enough effect; inconclusive means small, poorly fitted or top-dose-only effect, or another doubt; inactive means no such curve, though single readings can be large; an effect the other way counts as inactive or inconclusive.

COc1ccc(C(=O)/C=C/NCc2ccc(F)cc2)cc1OC	none (no result: SMN2 splice enh)
Cc1nn(-c2ccccc2)c(Cl)c1C(=O)Nc1ccc(N2CCOCC2)cc1	none (no result: uPA surface inh)
Cc1cccc(C2C=C(c3ccc(F)cc3)Nc3nc4ccccc4n32)c1 (stereo not drawn)	FLuc counter 5.4µM (no result: uPA surface inh, ELG1 genotox, Rab9 prom act, NPC1 prom act, SMN2 splice enh)
COc1cccc(-n2ccnc2SCC(=O)N2CCc3ccccc32)c1	none
CC(C)c1ccc(Nc2c([N+](=O)[O-])c(=O)n(C)c3ccccc23)cc1	FLuc counter inconclusive (no result: SMN2 splice enh)
C/C(=N\Nc1cccc2cccnc12)c1ccccc1O	ELG1 genotox inconclusive, Rab9 prom act inconclusive, FLuc counter 1.2µM, SMN2 splice enh 25µM
COc1cccc(/C=N/n2cnc3cc(C)c(C)cc32)c1OC	FLuc counter 12µM, NPC1 prom act inconclusive (no result: SMN2 splice enh)
COc1ccc(-c2csc(Nc3ncccc3C)n2)cc1	ELG1 genotox inconclusive, Rab9 prom act 1.6µM, FLuc counter 5.4µM, NPC1 prom act 1.8µM, SMN2 splice enh 2.2µM
COc1ccc(/C=C2/N=C(c3cccs3)OC2=O)cc1OC(C)C	FLuc counter 6.7µM
O=C(NCc1ccccc1Cl)c1cc2cccc3c2n1CCS3	none (no result: uPA surface inh, ELG1 genotox, Rab9 prom act, NPC1 prom act, SMN2 splice enh)
O=C(Nc1ccc(OCC(=O)N2CCOCC2)cc1)c1ccccc1Cl	ELG1 genotox inconclusive, FLuc counter 1.7µM (no result: SMN2 splice enh)
Oc1ccccc1-c1nnco1	none (no result: ELG1 genotox, Rab9 prom act, FLuc counter, NPC1 prom act, SMN2 splice enh)
O=C(Nc1ccc(Cl)c(Cl)c1)c1ccccc1	ELG1 genotox inconclusive, Rab9 prom act 1.58µM, FLuc counter 3.79µM, NPC1 prom act 3.16µM (no result: SMN2 splice enh)
O=C(Nc1nc(-c2ccccc2)ns1)c1ccc(Cl)cc1	none (no result: uPA surface inh, ELG1 genotox, Rab9 prom act, NPC1 prom act, SMN2 splice enh)
Cc1ccc(C)c(N(C)C(=O)c2cn(C)c(=O)c3ccccc23)c1	none (no result: uPA surface inh, ELG1 genotox, Rab9 prom act, NPC1 prom act)
CC(=O)Nc1ccc(-c2cn3c(n2)SCC3)cc1	ELG1 genotox inconclusive, Rab9 prom act 2.8µM, FLuc counter inconclusive, NPC1 prom act inconclusive (no result: SMN2 splice enh)
Cc1cc(C)c(NC(=O)CSc2nccn2Cc2ccco2)c(C)c1	FLuc counter 17µM (no result: uPA surface inh, ELG1 genotox, Rab9 prom act, NPC1 prom act, SMN2 splice enh)
O=C(CSc1ncc(-c2ccc(F)cc2)n1Cc1ccco1)Nc1ccc2c(c1)OCO2	FLuc counter 19µM (no result: ELG1 genotox, Rab9 prom act, NPC1 prom act)
CC[C@H](C)[C@@H](NC(=O)O[C@@H]1C(=O)c2ccc(OC)cc2O[C@H]1c1cccc(C(F)(F)F)c1)C(=O)OC	none (no result: uPA surface inh, ELG1 genotox, Rab9 prom act, FLuc counter, NPC1 prom act)
CCCc1cnc2c(c1SCc1ccc(C(F)(F)F)cc1)c(=O)n(C)c(=O)n2C	none (no result: uPA surface inh, ELG1 genotox, Rab9 prom act, NPC1 prom act, SMN2 splice enh)
Cc1cc2oc(C(=O)Nc3ccc(S(=O)(=O)Nc4onc(C)c4C)cc3)cc(=O)c2cc1C	FLuc counter inconclusive (no result: uPA surface inh, ELG1 genotox, Rab9 prom act, NPC1 prom act)
O=[N+]([O-])c1ccc(C(c2sc3nc(-c4ccco4)nn3c2O)N2CCN(c3cccc(Cl)c3)CC2)cc1 (stereo not drawn)	FLuc counter 19µM (no result: uPA surface inh, ELG1 genotox, Rab9 prom act, NPC1 prom act, SMN2 splice enh)
CC(=O)c1ccc(NC(=O)c2cn(-c3ccccc3)nc2-c2ccncc2)cc1	none
CCCN(C(=O)CCc1nc(-c2ccc(OC)cc2)no1)c1ccccc1F	none (no result: uPA surface inh, ELG1 genotox, Rab9 prom act, NPC1 prom act)
CC/C=C/C(=O)N1CC2(CC(c3cccc(NC(=O)COc4ccc(Cl)cc4)c3)=NO2)C[C@H]1C(N)=O (stereo partly drawn)	FLuc counter 12µM (no result: SMN2 splice enh)
O=C(Nc1ccc(Br)cn1)c1cccc(C(=O)Nc2ccc(Br)cn2)c1	ELG1 genotox 20.6µM, Rab9 prom act 0.562µM, FLuc counter 3.01µM, NPC1 prom act 2µM (no result: SMN2 splice enh)
O=C(C1CCN(S(=O)(=O)c2ccccc2)CC1)N1CCN(Cc2ccccc2)CC1	none (no result: SMN2 splice enh)
O=c1[nH]c(CSc2ccccn2)nc2c1oc1ccccc12	ELG1 genotox inconclusive, Rab9 prom act 0.79µM, FLuc counter 2.7µM, NPC1 prom act 3.5µM, SMN2 splice enh 1µM
COc1ccc(-c2cnc3c(-c4ccc(F)cc4)cnn3c2N)cc1	ELG1 genotox inconclusive, Rab9 prom act 0.316µM, FLuc counter 0.601µM, NPC1 prom act 0.398µM (no result: SMN2 splice enh)
C[C@H](CO)N1C[C@H](C)[C@@H](CN(C)S(=O)(=O)c2cccs2)Oc2c(NS(=O)(=O)c3ccc(F)cc3)cccc2C1=O	none (no result: Rab9 prom act, FLuc counter, NPC1 prom act, SMN2 splice enh)
COc1ccccc1CNC(=O)c1cc2sccc2n1Cc1ccc(F)cc1	none (no result: uPA surface inh, ELG1 genotox, Rab9 prom act, NPC1 prom act)
Cc1snc2sc(C(=O)c3ccc(Br)cc3)c(N)c12	ELG1 genotox 11.6µM, Rab9 prom act 3.98µM, NPC1 prom act 2.82µM, SMN2 splice enh inconclusive
CCOc1ccc(C(=O)Nc2nc(-c3ccc(Br)cc3)ns2)cc1	none (no result: uPA surface inh, ELG1 genotox, Rab9 prom act, NPC1 prom act, SMN2 splice enh)
